Measurements taken from PubChem BioAssay AID2479 (National Center for Advancing Translational Sciences (NCATS), 2010).
Inconclusive results are not listed. Calls of active or inactive are those of the source. Calls come from the whole dose curve.

Target: Thyroid hormone receptor beta (Homo sapiens) (UniProt P10828)
Experiment: Gene Reporter Secondary Assay for Inhibitors of the Interaction of Thyroid Hormone Receptor and Steroid Receptor Coregulator 2 in a Thyroid Receptor Assay
Settings: WRO cells TRb DR4-TRE luciferase reporter, T3, 20 h
From the text: NIH Molecular Libraries Probe Production Network [MLPCN] NIH Chemical Genomics Center [NCGC] MLPCN Grant: DK058080 Assay Provider: R. Kip Guy, St. Jude Children's Research Hospital NCGC Assay Overview: Thyroid receptor (TR) regulates many homeostatic processes including basal metabolism, cardiovascular function, body weight, and lipid trafficking. TR modulators are potential therapeutics for obesity and hyperlipidemias but current thyroid analogs have undesirable side effects, particularly cardiac stimulation. This secondary assay characterized compounds identified in the qHTS for Inhibitors of the Interaction of Thyroid Hormone Receptor and Steroid Receptor Coregulator 2 (PubChem AID 1485). The human follicular thyroid carcinoma cell line WRO (kindly provided by Dr. M. D. Ringel) stably expresses TRb and a luciferase reporter gene fused to TR response element. The addition of T3 ligand elevates expression of the TRE luciferase reporter (DR4-TRE-luc).
NCGC Assay Protocol Summary: Cells were maintained in RPMI 1640 culture medium supplemented with 10% heat-inactivated FBS, 0.33 mg/ml hygromycin, 0.33 mg/ml geneticin, 50 units/ml penicillin, 50 ug/ml streptomycin. Cells were harvested and resuspended at 330,000 cells/ml in assay medium (50% DMEM 50% F-12 medium without Phenol-Red (Cellgro #16-405-CV), L-glutamine, 10% heat inactivated and charcoal treated FBS, 100 uM non-essential amino acid, 50 units/ml penicillin, 50 ug/ml streptomycin). Cells were dispensed at 8,000 cells/25 ul/well into 384 well plates (Corning 3917) and incubated 12 hr at 37 C and 5% CO2. Following transfer of 130 nL compound (ranging from 0.2 to 52 uM) and T3 (100 nM final concentration), the plates were incubated 20 hr incubation at 37 C and 5% CO2. Plates were then equilibrated at ambient temperature for 30 min, 25 ul of Bright-Glo (Promega) was added and luminescence was detected by an EnVision (PerkinElmer).

Chain of Thyroid hormone receptor beta (Homo sapiens) (P10828 whole entry, looked up): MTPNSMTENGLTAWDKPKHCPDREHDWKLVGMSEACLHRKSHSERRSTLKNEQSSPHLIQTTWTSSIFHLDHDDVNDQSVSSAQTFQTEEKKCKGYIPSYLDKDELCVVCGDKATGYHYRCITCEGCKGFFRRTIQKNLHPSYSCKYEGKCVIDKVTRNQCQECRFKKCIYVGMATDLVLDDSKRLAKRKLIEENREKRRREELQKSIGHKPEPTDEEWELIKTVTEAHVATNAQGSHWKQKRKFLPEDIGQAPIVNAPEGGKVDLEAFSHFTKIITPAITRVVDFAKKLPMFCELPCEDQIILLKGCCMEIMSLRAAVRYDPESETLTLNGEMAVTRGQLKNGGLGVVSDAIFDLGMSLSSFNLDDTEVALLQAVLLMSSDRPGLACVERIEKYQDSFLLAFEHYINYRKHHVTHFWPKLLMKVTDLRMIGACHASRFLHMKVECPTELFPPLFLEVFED

SMILES | outcome | Potency
CC(=O)N1CCN(C(=O)COC(=O)c2ccc([S+](C)(=O)[O-])c([N+](=O)[O-])c2)CC1 | inactive | –
CS(=O)(=O)c1ccc(C(=O)OCC(=O)N2CCOCC2)cc1[N+](=O)[O-] | – | 23 µM (active)
CCN1CCN(C(=O)COC(=O)c2ccc(S(C)(=O)=O)c([N+](=O)[O-])c2)C(C)C1 (centres undefined) | – | 23.5 µM (active)
CS(=O)(=O)c1ccc(C(=O)OCC(=O)Nc2cc(C(F)(F)F)ccc2Cl)cc1[N+](=O)[O-] | – | 22.7 µM (active)
Cc1cc(C(=O)OCC(=O)NC(=O)C2CCCCC2)ccc1[N+](=O)[O-] | inactive | –
CCN1CCN(C(=O)COC(=O)c2ccc(S(C)(=O)=O)c([N+](=O)[O-])c2)CC1C (centres undefined) | – | 26.3 µM (active)
CC(=O)Nc1cccc(C(=O)OCC(=O)NC(=O)C2CCCCC2)c1 | inactive | –
O=C(COC(=O)c1cccc([N+](=O)[O-])c1Cl)NC1C2CC3CC(C2)CC1C3 (centres undefined) | inactive | –
O=C(COC(=O)c1cccc([N+](=O)[O-])c1)NC1C2CC3CC(C2)CC1C3 (centres undefined) | inactive | –
COc1cccc(CNC(=O)COC(=O)c2ccc(S(C)(=O)=O)c([N+](=O)[O-])c2)c1 | – | 21.5 µM (active)
CC(=O)c1cccc(NC(=O)C(C)OC(=O)c2ccc(S(C)(=O)=O)c([N+](=O)[O-])c2)c1 (centres undefined) | – | 14.9 µM (active)
CN1CCN(C(=O)COC(=O)c2ccc(S(C)(=O)=O)c([N+](=O)[O-])c2)CC1 | – | 33.9 µM (active)
CS(=O)(=O)c1ccc(C(=O)OCC(=O)NCC2CCCO2)cc1[N+](=O)[O-] (centres undefined) | – | 15.2 µM (active)
CS(=O)(=O)c1ccc(C(=O)OCC(=O)N2CCCC2)cc1[N+](=O)[O-] | – | 17.7 µM (active)
CS(=O)(=O)c1ccc(C(=O)OCC(=O)N2CCc3ccccc32)cc1[N+](=O)[O-] | – | 18.6 µM (active)
CS(=O)(=O)c1ccc(-c2nnc(-c3ccccc3)o2)cc1[N+](=O)[O-] | – | 15.7 µM (active)
O=C(COC(=O)c1ccc(Cl)c([N+](=O)[O-])c1)NC1C2CC3CC(C2)CC1C3 (centres undefined) | inactive | –

SMILES | outcome | Potency
O=C(COC(=O)c1ccc(F)c([N+](=O)[O-])c1)NC1C2CC3CC(C2)CC1C3 (centres undefined) | inactive | –
CS(=O)(=O)c1ccc(C(=O)OCC(=O)NC(=O)NC2CCCCC2)cc1[N+](=O)[O-] | – | 12.7 µM (active)
CS(=O)(=O)c1ccc(C(=O)OCC(=O)N2Cc3ccccc3C2)cc1[N+](=O)[O-] | – | 12.6 µM (active)
CC1CCCCN1C(=O)COC(=O)c1ccc(S(C)(=O)=O)c([N+](=O)[O-])c1 (centres undefined) | – | 12.6 µM (active)
C[S+](=O)([O-])c1ccc(C(=O)OCC(=O)N2CCN([S+](C)(=O)[O-])CC2)cc1[N+](=O)[O-] | inactive | –
CS(=O)(=O)c1ccc(C(=O)OCC(=O)N2CC(=O)Nc3ccccc32)cc1[N+](=O)[O-] | – | 15.8 µM (active)
Cc1ccccc1NC(=O)COC(=O)c1ccc(S(C)(=O)=O)c([N+](=O)[O-])c1 | – | 22.9 µM (active)
CCN(CC)C(=O)COC(=O)c1ccc(S(C)(=O)=O)c([N+](=O)[O-])c1 | – | 16.8 µM (active)
CS(=O)(=O)c1ccc(-c2nnc(-c3ccccc3)s2)cc1[N+](=O)[O-] | – | 11.1 µM (active)
O=C(COC(=O)c1cc([N+](=O)[O-])ccc1Cl)NC1C2CC3CC(C2)CC1C3 (centres undefined) | inactive | –
O=C(COC(=O)c1ccc2ncsc2c1)NC(=O)C1CCCCC1 | inactive | –
CC1(C)C2CCC1(C)C(NC(=O)COC(=O)c1ccc(S(C)(=O)=O)c([N+](=O)[O-])c1)C2 (centres undefined) | – | 12.9 µM (active)
O=C(COC(=O)c1cc([N+](=O)[O-])ccc1F)NC1C2CC3CC(C2)CC1C3 (centres undefined) | inactive | –
Cc1ccc(F)cc1NC(=O)COC(=O)c1ccc(S(C)(=O)=O)c([N+](=O)[O-])c1 | – | 17.9 µM (active)
C[S+](=O)([O-])c1ccc(C(=O)OCC(=O)NC2C3CC4CC(C3)CC2C4)cc1 (centres undefined) | inactive | –
O=C(COC(=O)c1ccc(C(F)(F)F)cc1)NC(=O)C1CCCCC1 | inactive | –
C[S+](=O)([O-])c1ccc(C(=O)OCC(=O)N2CCNC(=O)C2)cc1[N+](=O)[O-] | inactive | –
